From PubChem BioAssay
TLR4-MyD88 BLA = inhibitors of human TLR4-MyD88 binding. 200,000 tested, 0.18% active. HeLa CL3-4 TLR4/MyD88 BLA complementation, FRET ratio. inhibition, % at 8.4 µM. AID 861. O00206+Q99836; in the data active = inhibition above about 25%;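 also: 0% = vehicle and 100% = reference inhibitor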
TLR9-MyD88 inh = TLR9-MyD88 interaction inhibition; Q9NR96+Q99836; CHO BLA complementation TLR9-MyD88, CCF4 FRET ratio; inhibition, % at 4.98 µM; 340,000 tested, 0.21% active; AID 504734;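 active = inhibition above the mean over all tested compounds plus 3 SD, cut at about 21% in these data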;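 also: 0% = DMSO only wells and 100% = clavulanate BLA inhibitor control wells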
Myeloid diff 2 = compounds promoting myeloid differentiation; 360,000 tested, 1% active; calls only at 10 µM; ER-HoxA9 myeloid progenitors, lysozyme-GFP differentiation, flow cytometry;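 active = normalized GFP-positive differentiation at or above the plate's own cutoff, the solvent-only control mean plus 3 SD; inconclusive = no clear call, values can overlap the other calls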;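 also: cells exposed to compound for four days before flow analysis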
NOD2 RIPK2 PPI = blocks binding of human NOD2 to RIPK2; O43353; CHO BLA complementation NOD2-RIPK2, CCF4 ratio; inhibition, % at 4.98 µM; 360,000 tested, 0.38% active; AID 624267; in the data active = inhibition above about 21%;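 also: 0% = vehicle only and 100% = reference blocker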
TLR9-MyD88 cf = TLR9-MyD88 interaction inhibition, confirmation. inhibition, % at 4.98 µM. 680 tested, 51% active. CHO TLR9/MyD88 BLA complementation, CCF4 FRET ratio. shares compounds with TLR9-MyD88 inh;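 active = mean inhibition across three repeats above about 21% taken from the earlier screen, limit read from the data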;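 also: blue over green emission ratio reports constitutive TLR9 MyD88 association via BLA complementation; 0% = DMSO vehicle wells and 100% = clavulanate BLA inhibitor wells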
BLA counter-1 = counter-screen for TLR9-MyD88 inhibitors: non-selective beta-lactamase inhibitors; shares compounds with TLR9-MyD88 inh; CHO-BLA cells, CCF4 FRET ratio, BLA reporter; inhibition, % at 4.98 µM; 680 tested, 7% active; AID 540251;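 active = mean inhibition above a 50% cutoff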;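 also: counterscreen of TLR9-MyD88 hits on CMV-driven BLA in CHO-K1 cells; 0% = DMSO alone and 100% = clavulanate blocking BLA; higher means less blue over green ratio so more BLA blockade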
TLR9 CHO cytotox = CHO cell toxicity counter-screen for TLR9-MyD88 inhibitors. shares compounds with TLR9-MyD88 inh. TLR9-MyD88 CHO cells cytotoxicity, luminescence. inhibition, % at 4.98 µM. 680 tested, 39% active; in the data active = inhibition above about 11%
Myeloid diff = compounds promoting myeloid differentiation; shares compounds with Myeloid diff 2; ER-HoxA9 myeloid progenitors, GFP/Mac1 double-positive flow; calls only; 2,300 tested, 2% active;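 active = share of green or green-and-red cells above 9 and 9% in run 1 or 4 and 3% in run 2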
GFP autofluor = flagged as fluorescent in myeloid differentiation counter-screen | shares compounds with Myeloid diff 2 | ER-HoxA9 myeloid progenitors, no estrogen, GFP autofluorescence flow cytometry; vehicle wells 0%, positive control 100% | fluorescence response, % (concentration not given with the values) | 2,300 tested, 7.4% active | AID 651707;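 active = over 5% cells positive for green fluorescent reporter, or over 2% positive for both it and APC stain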;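 also: range taken on the double positive population between DMSO and positive control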
NOD2 RIPK2 conf = NOD2-RIPK2 interaction inhibition confirmed | shares compounds with NOD2 RIPK2 PPI | CHO cells, NOD2-RIPK2 BLA complementation, CCF4 FRET | inhibition, % at 4.98 µM | 1,200 tested, 70% active;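 active = mean inhibition across replicates above a set limit taken from the earlier primary screen, cut at about 21% in these data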;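 also: 0% = DMSO-only wells and the high end = clavulanate BLA-blocked wells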
BLA counter-2 = hits BLA reporter in NOD2-RIPK2 inhibitor counterscreen; shares compounds with NOD2 RIPK2 PPI; CHO BLA reporter, CCF4 FRET ratio; 1,200 tested, 57% active; inhibition, % at 4.98 µM; AID 624371;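 active = mean inhibition above the low-control mean inhibition plus three low-control SD, cut at about 11% in these data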;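 also: 0% = DMSO only wells and 100% = clavulanate high control wells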
The depositor's hits bear a star; i = inactive; ? = inconclusive; · = no result shown; + = active, no number. Rows were chosen to be rich in hits. Some 1.5% of all compounds tested hit in one or more screens of this group.

SMILES	TLR4-MyD88 BLA	TLR9-MyD88 inh	Myeloid diff 2	NOD2 RIPK2 PPI	TLR9-MyD88 cf	BLA counter-1	TLR9 CHO cytotox	others
c1ccc(CNc2ncnc3c2cnn3-c2ccccc2)cc1	8	10	?	10	·	·	·
O=C(Nc1sc2c(c1C(=O)NCC1CCCO1)CCCC2)c1cccs1 (stereo not given)	0	-12	i	1	·	·	·	Myeloid diff=i;GFP autofluor=0
O=C1/C(=C\c2cc([N+](=O)[O-])ccc2O)SC(=S)N1Cc1ccc(Cl)cc1	·	24*	i	13	15	18	3	Myeloid diff=i;GFP autofluor=74*
O=C(O)C1CCCC2CN3CCc4c([nH]c5ccccc45)C3C(O)C21 (stereo not given)	·	8	i	-12	·	·	·	Myeloid diff=i;GFP autofluor=1
COc1cccc(Cn2c(C3CC3)nc3ccc(NC(=O)c4ccco4)cc3c2=O)c1	-9	·	·	·	·	·	·
Cc1ccc(C2C=C(c3ccc4c(c3)OCO4)Nc3ncnn32)cc1 (stereo not given)	-5	31*	i	42*	11	13	3	NOD2 RIPK2 conf=34*;BLA counter-2=42*
CN(C)c1ccc(/C=C/c2nc3ccccc3c(=O)n2CCO)cc1	·	45*	i	35*	3	5	6	NOD2 RIPK2 conf=20;BLA counter-2=28*
O=C(Nc1c2c(nn1-c1ccccc1)CS(=O)(=O)C2)c1ccccc1Br	·	23*	i	9	8	10	-1
CCOc1cc(C)c(S(=O)(=O)Nc2ccc(Cl)cn2)cc1C	3	2	i	-9	·	·	·	Myeloid diff=i;GFP autofluor=0
Cc1ccc(NC(=O)c2nc(S(=O)(=O)Cc3ccccc3)ncc2Cl)cc1	·	45*	?	92*	45*	34	99*	NOD2 RIPK2 conf=90*;BLA counter-2=41*
COc1ccc(/C=C/c2nc3cc(-c4ccccc4)ccc3o2)cc1O	-6	21*	i	23*	5	9	11*	NOD2 RIPK2 conf=20;BLA counter-2=27*
S=c1[nH]nc(-c2cccnc2)n1Cc1ccccc1	-4	24*	i	2	-3	-4	-3
O=C(NCc1ccccc1)C12CN(Cc3ccccc3)CC1C(c1cccc([N+](=O)[O-])c1)=NO2 (stereo not given)	-2	-3	i	-4	·	·	·	Myeloid diff=i;GFP autofluor=0
O=C1c2cccc3c(O)ccc(c23)C(=O)N1c1ccc(Cl)cc1	·	27*	i	7	12	15	0
CC(=O)Nc1nc2n(n1)C(c1ccccc1)C=C(c1ccccc1)N2 (stereo not given)	18	56*	i	56*	34*	40	1
CCc1nc2c(OCC(=O)C(C)(C)C)cccn2c1N(C)C(=O)COc1ccccc1	·	·	i	-13	·	·	·
CCN(CC)c1ccc(C=NNc2ccc([N+](=O)[O-])cn2)cc1	·	22*	+	14	38*	39	3	Myeloid diff=i;GFP autofluor=13*
Oc1ccc2nnc3c(Br)cnn3c2c1	·	32*	i	44*	27*	31	6	NOD2 RIPK2 conf=60*;BLA counter-2=58*
CC(=O)Oc1cccc(N2C(=O)c3ccc(C(=O)O)cc3C2=O)c1	-4	-7	i	-1	·	·	·
Cc1ccc2ccccc2c1C(O)c1ncc(-c2ccccc2Cl)[nH]1 (stereo not given)	·	·	i	-1	·	·	·
CSCc1cc(C(=O)NC2CC2)c(N)s1	·	·	i	-7	·	·	·
CN(C)CCNC(=O)c1cccc(-c2cnc3c(NC=O)cc(-c4ccc(F)cc4)cn23)c1	·	·	i	6	·	·	·
O=c1oc(-c2ccccc2)cc2ccccc12	·	·	i	-12	·	·	·
COc1cnc(-c2cccc(C(F)(F)F)c2)c(NC(=O)c2cc3ccccc3s2)n1	·	·	i	0	·	·	·
c1cc(SC2CCCCC2)cc(-c2nc3cnccn3c2NC2CCCCC2)c1	·	33*	i	33*	33*	35	-2	Myeloid diff=i;GFP autofluor=0;NOD2 RIPK2 conf=52*;BLA counter-2=66*
SMILES	TLR4-MyD88 BLA	TLR9-MyD88 inh	Myeloid diff 2	NOD2 RIPK2 PPI	TLR9-MyD88 cf	BLA counter-1	TLR9 CHO cytotox	others
CC(=NNC(=S)N1CCN(c2ccccn2)CC1)c1nccs1	·	37*	?	24*	28*	18	97*	NOD2 RIPK2 conf=42*;BLA counter-2=18*
Cc1cc(Cl)ccc1NC(=S)N1CCN(Cc2ccc3c(c2)OCO3)CC1	-10	6	+	-5	·	·	·	Myeloid diff=i;GFP autofluor=0
COc1ccc(Cc2nnc(SCC(=O)N3CCN(c4ccccc4)CC3)o2)cc1	-1	-1	i	-4	·	·	·
CC(C)CN1C(=O)CSCC1(C)C(=O)NC(C)C (stereo not given)	·	·	i	-9	·	·	·
CCC(CC)C(=O)N(C)c1c(C)nc2c(OCCOc3ccc(F)cc3)cccn12	·	·	i	4	·	·	·
Cc1sc2nc(SCc3ccc(C(=O)O)cc3)n(Cc3ccco3)c(=O)c2c1C	·	-7	i	-3	·	·	·
COc1cc2c3nnc(-c4ccc(F)cc4)c-3cn(Cc3ccc(F)cc3)c2cc1OC	2	24*	i	56*	11	15	3	NOD2 RIPK2 conf=61*;BLA counter-2=64*
CCC(=O)Nc1ccc(C(=O)Cn2ncc(Cl)c(Cl)c2=O)cc1	·	21*	?	22*	16	2	37*	NOD2 RIPK2 conf=34*;BLA counter-2=9
O=C(NC1CC1)c1cccc2c1C(=O)c1ccc(N3CCC(Cc4ccccc4)CC3)cc1S2(=O)=O	·	32*	i	34*	21	25	2	NOD2 RIPK2 conf=45*;BLA counter-2=50*
COc1ccc(S(=O)(=O)N2CCC(NC(=O)C3CCCCC3)CC2)cc1	·	21*	i	4	-35	1	-3
Oc1ccc(C[C@H]2CNC(=S)N2CC2CCCN2C[C@H](Cc2ccccc2)N2C[C@H](Cc3ccc(O)cc3)N(CC3CCCCC3)C2=S)cc1 (stereo not given in full)	·	·	i	-16	·	·	·
CN1CCN(Cc2nc(Cc3ccccc3)no2)CC1c1ccccc1 (stereo not given)	-10	-6	i	4	·	·	·	Myeloid diff=i;GFP autofluor=0
CCCCC1C(=O)N(c2ccccc2)N(c2ccc(O)cc2)C1=O (stereo not given)	·	29*	?	68*	6	-1	82*	NOD2 RIPK2 conf=29*;BLA counter-2=4
COC(=O)c1ccccc1NC(=O)CSc1nc2ccsc2c(=O)n1CCCCC(=O)O	·	5	i	-12	·	·	·
CC(=O)Oc1cccc(N2C(=O)c3cccc4c([N+](=O)[O-])ccc(c34)C2=O)c1	·	42*	?	45*	47*	42	94*	NOD2 RIPK2 conf=63*;BLA counter-2=67*
Cc1ccc(CN2C(=O)c3ccccc3C2c2nnnn2C(C)C)cc1 (stereo not given)	·	·	i	5	·	·	·
Cc1ccc(-c2nc3cnccn3c2Nc2c(C)cccc2C)o1	17	29*	i	49*	14	18	9	NOD2 RIPK2 conf=36*;BLA counter-2=41*
